Pf growth 48h: inhibits P. falciparum growth in the first generation, 48 h; 310,000 compounds, 5.9% hits; Potency, µM (top dose mostly 28.7 µM), without a hit: top-dose activity change, negative = inhibition, hits mostly inhibitors; P. falciparum luciferase growth in erythrocytes, 48 h
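Compounds are pin-transferred into medium, infected erythrocytes (2% hematocrit, 0.1% parasitemia final) are added, and plates sit one parasite generation at 37 C in 5% CO2. Detection reagent is then added and luminescence measured.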
AMA1 RON2 block: AMA1-RON2 (P. falciparum) interaction inhibition; AlphaScreen AMA1-biotinylated RON2 peptide binding; Potency, µM (titrated, usually from 58.2 µM), for inactives: at the highest dose activity change, negative = inhibition, actives largely listed as inhibitors; 360,000 compounds, 0.2% hits; AID 720542;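 further: 0% = vehicle wells and -100% = peptide control; nearly all actives have a fitted effect of over 45% in size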
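AMA1 (3D7) with his tag at 25 nM final met compounds first, then biotinylated RON2 peptide at 25 nM; detection used donor plus acceptor beads, 10 µg/mL apiece, read by AlphaScreen after 30 min at room temperature.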
Vaccinia Venus: vaccinia inhibition (Venus reporter); Vaccinia virus Venus reporter expression, fluorescence; Potency, µM (highest dose often 36.5 µM), for inactives: top-dose activity change, negative = inhibition, hits mostly inhibitors; 330,000 compounds, 0.46% hits; AID 720580; calls by dose curve; tested in A549 cells; further: nearly all actives have a fitted effect of over 30% in size
Pf growth 96h: P. falciparum growth inhibition at 96 hour, primary screen for plastid delayed-death inhibitors; P. falciparum luciferase reporter growth, 96 h; Potency, µM (highest dose often 28.7 µM), for inactives: top-dose activity change, negative = inhibition, most hits filed as inhibitors; 320,000 compounds, 6.9% hits; AID 504834
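Cell-based qHTS: luciferase-tagged P. falciparum in erythrocytes (2% hematocrit, 0.05% parasitemia final) incubated with compounds for 96 hours, 37 C, 5% CO2; luciferase detection reagent then added and luminescence measured.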
VACV mCherry inh: vaccinia inhibition (mCherry reporter); Vaccinia virus mCherry reporter infection, fluorescence; Potency, µM (doses to about 36.5 µM), inactives show at the top dose activity change, negative = inhibition, most hits filed as inhibitors; 310,000 compounds, 0.63% hits; calls by dose curve; tested in A549 cells; further: nearly all actives have a fitted effect of over 35% in size
Active calls of the source: *; i = inactive; ? = inconclusive; . = not tested or not shown; [ ] = another dose, or the depositor's remark. An excerpt weighted towards active compounds, which were near 8.7% of everything screened. Unless noted, the call rests on the fitted dose curve; in most records, active means well fitted curve in the direction sought with a large enough effect; inconclusive means small, poorly fitted or top-dose-only effect, or another doubt; inactive means no such curve, though single readings can be large; an effect the other way counts as inactive or inconclusive. Unless noted, on the % scale 0 is the no-effect control and ±100 the full control effect; potency means the concentration at half of the fitted maximal effect.

SMILES | Pf growth 48h | AMA1 RON2 block | Vaccinia Venus | Pf growth 96h | VACV mCherry inh
O=C(C[N+]12CN3CN(CN(C3)C1)C2)c1ccc(O)c(O)c1 | . | . | -11% | . | -14%
O=C(NCCC1CCCCN1S(=O)(=O)c1ccccc1)C(=O)NCc1ccccc1 (stereo unspecified) | -21% | -21% | -22% | 17µM* | -13%
COc1cccc(-n2c(-c3ccco3)nc3nc4ccccc4nc32)c1 | 2% | 9% | . | 3.3µM* | .
NC(=O)c1ccnc2c(O)cccc12 | ? | . | . | 12µM* | .
COc1ccc(OC)c(NC(=O)CSc2nncc3ccc(OC)c(OC)c23)c1 | ? | -28% | -2% | 9.3µM* | -13%
O=C(CSc1nnc(CN2CCOCC2)n1-c1ccccc1)N1CCc2ccccc21 | 3% | 6% | -7% | 13µM* | -13%
O=S(=O)(c1ccccc1F)N1CCN(Cc2cc3c(cc2Br)OCCO3)CC1 | ? | -24% | 1% | 8.3µM* | -16%
CCOc1ccccc1NC(C)C(=O)Nc1cc(C(F)(F)F)ccc1N1CCOCC1 (stereo unspecified) | 0.59µM* | ? | -15% | 0.29µM* | -2%
COc1ccc(-c2cc(C(F)(F)F)nc(SCCC(=O)Nc3cccc(O)c3)n2)cc1 | . | . | -10% | . | -11%
O=C(CCc1ccc(S(=O)(=O)N2CCOCC2)cc1)Nc1nc(COc2ccccc2)cs1 | 12µM* | -6% | . | . | .
O=C(/C=C/c1ccco1)N1CCN(S(=O)(=O)/C=C/c2ccccc2)CC1 | ? | -17% | -7% | ? | -18%
CCOC(=O)c1ccc(NC(=O)CSc2nccn2-c2cc(C)cc(C)c2)cc1 | . | . | 1% | . | -12%
CCN(c1ccccc1)S(=O)(=O)c1cccc(C(=O)NCC(c2cccs2)N2CCOCC2)c1 (stereo unspecified) | 15µM* | 5% | ? | ? | -13%
CN1CCN(c2sc(S(C)(=O)=O)nc2S(=O)(=O)c2ccc(Cl)cc2)CC1 | ? | -10% | -5%[7.34 µM] | 12µM* | -13%[7.34 µM]
O=C(COC(=O)c1ccc(O)cc1O)Nc1cc(-c2ccccc2)nn1-c1ccccc1 | 12µM* | -26% | -3% | 4.7µM* | -5%
Cc1ccc(Cl)cc1N1CCN(S(=O)(=O)c2cccc(S(=O)(=O)N3CCCC3)c2)CC1 | -7% | -5% | -18% | ? | .
COc1cc(-c2oc3cc(O)ccc3c(=O)c2O)ccc1O | . | . | 0% | . | ?
C=C1C(=O)C23C(O)C1CCC2C12CCCC(C)(COC(C)=O)C1C(O)C3(O)OC2 (stereo unspecified) | . | 2% | 4µM* | . | 2.5µM*
N#Cc1cccc(C(c2nnnn2C2CCCC2)N2CCC(Cc3ccccc3)CC2)c1 (stereo unspecified) | 5.2µM* | -5% | -9% | -18% | i
Cc1csc(NC(=O)CSc2nnnn2C)n1 | 203% | 20% | -7% | 9.3µM* | i
COC(=O)c1ccc(CN2CCC3(CCC(CNC(=O)c4ccco4)O3)CC2)cc1 (stereo unspecified) | . | . | -19% | . | -2%
CCOC(=O)c1[nH]c(C)c(C(=O)NCc2ccco2)c1C | 17% | -6% | -1% | 3% | -6%
Cc1cc(NS(=O)(=O)c2ccc(NC(=O)c3ccc(F)cc3)cc2)nc(C)n1 | . | -7% | . | . | .
Cc1cc(Oc2ccc(=O)n(C)n2)nc(Oc2ccc(=O)n(C)n2)n1 | 5% | 4% | -14% | 10µM* | .
CCC(C)NC(=O)Cn1nc(Cc2ccncc2)c2ccccc2c1=O (stereo unspecified) | -9% | -3% | -12% | 6.6µM* | -22%
SMILES | Pf growth 48h | AMA1 RON2 block | Vaccinia Venus | Pf growth 96h | VACV mCherry inh
CC(C)c1ccc(NC(=O)c2cc3c(=O)oc4ccccc4c3s2)cc1 | . | . | -12% | . | -13%
COc1ccc(OC)c(C(=O)c2ccc(C(=O)c3cc(OC)ccc3OC)cc2)c1 | 3% | -1% | -3% | . | -15%
COc1ccc(C(=O)NCC(=O)OCC(=O)c2c[nH]c3ccccc23)cc1 | . | -10% | 0% | . | 0%
Cc1ccc(Cl)cc1-c1ccc(C=Nc2ccc(N3CCOCC3)cc2)o1 | -1% | 11µM* | 1% | 29% | 7%
Cc1ccc(-c2nc(CSCC(=O)N3CCN(c4ccccn4)CC3)c(C)o2)cc1 | . | -5% | ? | 10µM* | ?
COC(=O)CCCC1=CC2=C(c3ccccc3)C(=O)C(C)(OC(=O)C3CCCC3)C(=O)C2=CN1C1CCCC1 (stereo unspecified) | ? | -17% | -5% | ? | -21%
CCc1ccccc1NC(=O)N[C@@H](C)C(=O)O | 7% | 7% | -12% | 9.3µM* | -12%
CCOC(=O)c1cccc(NC(=O)c2cc3cc4ccc(C)cc4nc3o2)c1 | . | . | 0% | . | -6%
COc1ccc(CNC(C)C23CC4CC(CC(C4)C2)C3)c(OC)c1OC (stereo unspecified) | 12µM* | -6% | -28% | 9.3µM* | -25%
CN(C)c1ccc(N=Nc2ccc(S(=O)(=O)O)cc2)cc1 | . | . | 10% | . | -25%
Cc1ccc(N/C=C(\[N+](=O)[O-])S(=O)(=O)c2ccccc2)cc1 | 9% | 18% | -2% | 14% | -2%
CCc1cccc(CC)c1NC(=O)C1CN(S(=O)(=O)c2ccccc2)CCN1S(=O)(=O)c1ccccc1 (stereo unspecified) | ? | 0%[11.6 µM] | -14% | ? | i
O=S(=O)(CCc1nnc(-c2ccccc2)o1)c1ccc2ccccc2c1 | . | 8% | 2.8µM* | 16% | .
CSc1ccc(CSCC(=O)N2CCN(S(=O)(=O)c3ccc(C)cc3C)CC2)cc1 | 12µM* | -7% | . | -59% | .
Cc1ccccc1CN(C)CC(=O)Nc1ccccc1Oc1ccccc1 | -2% | -11% | -8% | ? | -10%
COc1cc2c(cc1OC)CN(C(=O)CC1CC3CCC1C3)CC2 (stereo unspecified) | ? | 4% | . | 2.6µM* | .
COC(=O)C1=NN(c2ccccc2)C2(S1)S/C(=C\c1ccccc1)C(=O)N2c1ccccc1 (stereo unspecified) | 13µM* | -21% | -6% | . | .
Cn1c(=O)c2c(nc(CN3CCN(C(=O)c4ccco4)CC3)n2Cc2ccccc2)n(C)c1=O | 10µM* | -8% | -4% | ? | .
Cc1ccccc1OCC(=O)Nc1nnc(S(=O)(=O)N2CCCCCC2)s1 | . | . | -10% | . | -17%
